About 83,000 compounds went through this panel and 20% of them were active in at least one assay; those are over-represented in the sample as a whole.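 48-hour exposure, single concentration, 96-well plates; percent growth endpoint where 0 means no net growth. Active: below 10.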 A number with no mark means an inactive call. Active and inactive are the calls of the source.

One experiment concerns OVCAR-3 ovarian. The experiment can be described thus: NCI-60 one-dose screen, 48 h (100 = growth as untreated, 0 = no growth, -100 = all killed). The note with it: 10 µM unless noted.
`CC(C)C/C(=N\NC(=O)c1ccncc1)c1cc(Cl)ccc1O`: the growth is 11.1%.

With `Cn1cnc([N+](=O)[O-])c1S(=O)(=O)Oc1ccc(Cl)cc1`, the growth was -60.3% (active).

Consider `CN1COc2ccc3ccccc3c2C1`, for which the growth was 98.9%.

Regarding `CCCCCCCC1(C)NC(=O)NC1=O` (stereo not drawn), the growth is 115%.

Turning to `CC(O)c1nc2c(c(=O)n(C)c(=O)n2C)n1C` (stereo not drawn), the growth is 108%.

Another experiment concerns HS 578T breast. Described as above. The note with it: 10 µM unless noted.
As to `COc1ccc2c(c1)C(=O)/C(=C/c1cccc(OCC(=O)c3ccccc3)c1)CC2`, the growth was 98.6%.

On to `CCOC(=O)c1cc(-c2cccnc2)nc2c(Cl)cc(Cl)cc12`, for which the growth is 95%.

As for `COc1ccc(C(=O)COc2cccc(/C=C3\Oc4ccc5ccccc5c4C3=O)c2)cc1`, the growth is 93.3%.

As to `CC(=O)NC1(C(=O)O)CCCC1`, the growth is 122%.

As to `CCOC(=O)C1=NN(c2ccc(Cl)cc2)C2C3N(c4ccc(Cl)cc4)N=C(C(=O)OCC)N3c3ccccc3N12` (stereo not drawn), the growth was 120%.

For the compound `CCn1c2ccccc2c2ccc(C(C)=O)cc21`, the growth was 144%.

As to `Cc1ccc(C=C2C(Cl)=C(Cl)C(Cl)=C2Cl)cc1`, the growth was -9.6% (active).

As for `c1cnc2ccc3ncccc3c2c1`, the growth was 109%.

Consider `CC1=CC(=O)C(C(C)=Nc2ccccc2Cl)C(=O)O1` (stereo not drawn), for which the growth was 83.6%.

Take `O=C(/C=C/c1cc2ccccc2[nH]c1=O)c1ccc(O)cc1`: the growth was -27.2% (active).

With `COc1cc(/C=C2\COc3ccc(O)cc3C2=O)cc(OC)c1`, the growth is 77.4%.

Consider `ClC1=C(Cl)C(Cl)=C(Cl)C1=C/C=C/c1ccccc1`, for which the growth was -5.58% (active).

As for `CSc1ncc2ncn(C3OC(CO)C(O)C3O)c2n1` (stereo not drawn), the growth was 95.2%.

In the case of `CN(C)CCCN1c2nc3ccccc3cc2Sc2cc3ccccc3nc21`, the growth was 2.82% (active).

On to `OC(Cc1cccnc1)c1ccccc1` (stereo not drawn), for which the growth was 112%.

As to `O=C(N1CCC(CN=c2cc3n(-c4ccc(Cl)cc4)c4ccccc4nc-3cc2Nc2ccc(Cl)cc2)CC1)N1CC1`, the growth was -56.4% (active).

Consider `CCCCCCCC1(C)NC(=O)NC1=O` (stereo not drawn), for which the growth was 114%.

Turning to `CC(O)c1nc2c(c(=O)n(C)c(=O)n2C)n1C` (stereo not drawn), the growth is 118%.

A further experiment deals with NCI/ADR-RES ovarian. The description is as above. The note with it: 10 µM unless noted.
`COc1ccc2c(c1)C(=O)/C(=C/c1cccc(OCC(=O)c3ccccc3)c1)CC2`: the growth was 80.7%.

As for `NC(=Nc1ccccc1)SCCCCSC(N)=Nc1ccccc1`, the growth is 66.3%.

With `CC/C(=C\c1ccc(N(C)C)cc1)c1ccncc1`, the growth was 8.26% (active).

Regarding `CCOC(=O)c1cc(-c2cccnc2)nc2c(Cl)cc(Cl)cc12`, the growth is 94%.

As for `Clc1ccc(-n2cnc3c(Cl)ncnc32)cc1Cl`, the growth is 107%.

With `O=C(CSCC(=O)N/N=C/c1ccccc1O)N/N=C\c1ccccc1O`, the growth was 26.1%.

Take `COc1ccc(C(=O)COc2cccc(/C=C3\Oc4ccc5ccccc5c4C3=O)c2)cc1`: the growth is 96.4%.

For `CC(=O)NC1(C(=O)O)CCCC1`, the growth is 140%.

For the compound `CCOC(=O)C1=NN(c2ccc(Cl)cc2)C2C3N(c4ccc(Cl)cc4)N=C(C(=O)OCC)N3c3ccccc3N12` (stereo not drawn), the growth is 101%.

In the case of `CC(=O)Oc1ccc(C23c4ccccc4C2(OC(C)=O)c2cc(OC(C)=O)ccc23)cc1` (stereo not drawn), the growth is 39.3%.

Take `COc1ccc(/C=C2\NC(=S)NC2=O)cc1`: the growth is 115%.

Turning to `O=C(/C=C/c1ccccc1)CC(c1ccccc1)N1CCOCC1` (stereo not drawn), the growth is 104%.

As for `CCn1c2ccccc2c2ccc(C(C)=O)cc21`, the growth is 101%.

As for `Cc1ccc(C=C2C(Cl)=C(Cl)C(Cl)=C2Cl)cc1`, the growth was -3% (active).

`Cc1ccccc1NC(=O)c1cc2ccccc2cc1O`: the growth is 27.8%.

For `c1ccc(-n2nnnc2-c2cccc3ccccc23)cc1`, the growth is -12.6% (active).

On to `Nc1ccccc1-c1ccc([N+](=O)[O-])cc1`, for which the growth is 52.2%.

As to `c1cnc2ccc3ncccc3c2c1`, the growth was 128%.

Turning to `CC(=O)n1c2ccccc2c2ccccc21`, the growth is 100%.

`CC1=CC(=O)C(C(C)=Nc2ccccc2Cl)C(=O)O1` (stereo not drawn): the growth is 140%.

Regarding `COc1c(O)cc2oc3cc(O)c(CC=C(C)C)c(O)c3c(=O)c2c1C/C=C(\C)CCC=C(C)C`, the growth is -39% (active).

For `O=C(/C=C/c1cc2ccccc2[nH]c1=O)c1ccc(O)cc1`, the growth is 36.4%.

Regarding `COc1cc(/C=C2\COc3ccc(O)cc3C2=O)cc(OC)c1`, the growth is 65.8%.

Consider `ClC1=C(Cl)C(Cl)=C(Cl)C1=C/C=C/c1ccccc1`, for which the growth is -0.902% (active).

Consider `COc1cccc(CCC2C(=O)CCCC2=O)c1`, for which the growth is 110%.

As to `CSc1ncc2ncn(C3OC(CO)C(O)C3O)c2n1` (stereo not drawn), the growth is 143%.

As to `CN(C)CCCN1c2nc3ccccc3cc2Sc2cc3ccccc3nc21`, the growth was -23.1% (active).

As to `Cc1c(C)c(N2C(=O)C=CC2=O)c(C)c(C)c1N1C(=O)C=CC1=O`, the growth is 96.4%.

Consider `CC12CCC3C(CCC4CC(=O)/C(=C\O)CC43C)C1CCC(=O)O2` (stereo not drawn), for which the growth is 96.1%.

For the compound `CC(C)C/C(=N\NC(=O)c1ccncc1)c1cc(Cl)ccc1O`, the growth was 5.17% (active).

As to `OC(Cc1cccnc1)c1ccccc1` (stereo not drawn), the growth is 107%.

With `O=C(N1CCC(CN=c2cc3n(-c4ccc(Cl)cc4)c4ccccc4nc-3cc2Nc2ccc(Cl)cc2)CC1)N1CC1`, the growth is -45.5% (active).

With `CN1COc2ccc3ccccc3c2C1`, the growth is 89.8%.

Consider `CCCCCCCC1(C)NC(=O)NC1=O` (stereo not drawn), for which the growth is 138%.

Consider `CC(O)c1nc2c(c(=O)n(C)c(=O)n2C)n1C` (stereo not drawn), for which the growth is 113%.

Values taken from PubChem BioAssay (NCI).
